Bioassay records (PubChem)
LGR2 antag: blocks bursicon-induced cAMP signaling via Drosophila LGR2. HEK293 LGR2, CRE-luciferase, bursicon-stimulated, 4 h. inhibition, % at 9.99 µM. actives 0.35% (n = 380,000);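 active means drop in luminescence signal, shown as inhibition above about 50% in the replicate tests, limit read from the data, passing the limit was not always enough; inconclusive means probably only some replicates passing the limit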;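 further: agonist challenge used bursicon conditioned medium at about half maximal strength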
CF NFkB inh: cystic fibrosis NF-kB activation inhibition; AID 588850; inhibition, % at 5 µM; actives 0.86% (n = 360,000); KKLEB NF-kB-GFP reporter, PAF-induced, GFP fluorescence overnight;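 active means at least 50% inhibition at 5 µM, scaled per plate between neutral and stimulator controls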;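 further: PAF is a Pseudomonas aeruginosa culture filtrate used as stimulus; plate controls were PAF-stimulated DMSO wells for no effect and unstimulated DMSO wells for full effect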
TWEAK-Fn14 inh: blocks TWEAK-Fn14 interaction in a reporter cell assay; actives 2% (n = 360,000); AID 1159606; TWEAK-stimulated Fn14 reporter cells, luciferase luminescence, 8 h; inhibition, % at 10 µM; in the data active means inhibition above about 50%
HIF-2a block: inhibitors of HIF-2a; 786-0 RCC cells HIF-2a reporter, luciferase luminescence, overnight; inhibition, % at 18.8 µM; actives 0.72% (n = 360,000);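 active means inhibition of the luminescence signal of 40% or more relative to plate controls, in a single-dose primary screen at 18.75 µM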
KKLEB tox: CF airway cell cytotoxicity counter-screen | KKLEB CF airway cells viability, ATPlite luminescence, overnight; stronger effect = lower value; cells stimulated with P. aeruginosa culture filtrate | activity change (cytotoxicity), % at 5 µM | actives 0.36% (n = 360,000);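 active means corrected activity change at or below -50% at 5 µM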
iPSC survival up: increases survival of single human iPS cells. hiPSC single-cell survival, ATPlite luminescence; 100% = ROCK inhibitor wells, 0% = DMSO. survival enhancement, % at 20 µM. actives 0.044% (n = 360,000); in the data active means survival enhancement above about 18%;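 further: cells exposed to compounds for 16 hours before the ATP read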
Numbers without * were called inactive; ? = inconclusive; nt = no result shown; ! = repeats disagree. An excerpt weighted towards active compounds, which were near 2.3% of everything screened.

SMILES | LGR2 antag | CF NFkB inh | TWEAK-Fn14 inh | HIF-2a block | KKLEB tox | iPSC survival up
Cc1ccc(NC(=O)CSc2ncnc3ccccc23)cc1S(=O)(=O)N1CCCCCC1 | 41.8 | 45.1 | 86.5* | 26.9 | -9.5 | -1.3
CCCC#Cc1ccc([C@@H]2[C@@H](CO)N3C(=O)CN(C(=O)CN4CCOCC4)C[C@@H]23)cc1 | -0.6 | nt | nt | nt | nt | nt
CC(C)Cn1c(/C=C/c2ccccc2)nc2ccccc21 | -27.4 | -6.3 | -6.0 | -269.1 | -0.2 | -2.3
CCOC(=O)C1=C(C)NC(=O)CC1c1cc2c(cc1Br)OCO2 (configuration not stated) | nt | 4.7 | 100.5* | 7.3 | 1.5 | -1.5
COc1ccc(NC(=O)Nc2ccc3c(c2)C(=O)N([C@H](C)CO)C[C@H](C)[C@@H](CN(C)C(=O)Nc2cccc4ccccc24)O3)cc1 | -9.7 | nt | nt | nt | nt | nt
Nc1ccc(O)cc1C(=O)OCC(=O)c1ccc(C2CCCCC2)cc1 | -14.5 | -3.0 | 102.2* | 6.4 | 13.1 | 0.6
N#C/C(=N\Nc1cccc(C(F)(F)F)c1)C(=O)c1csc(-c2cccnc2)n1 | 11.8 | 53.4* | -16.3 | -29.0 | -40.5 | -0.1
O=C(c1ccco1)N1CCN(S(=O)(=O)c2c(Cl)cccc2Cl)CC1 | 12.1 | 7.1 | 92.1* | 8.0 | -3.6 | -0.6
Clc1ccc(-c2cn3cc(Br)ccc3n2)cc1Cl | nt | 3.2 | 57.5* | -86.1 | -7.1 | -3.4
COC(=O)c1sc(NC(=S)NC(=O)c2ccccc2F)nc1C | -11.0 | -4.4 | 52.3* | -188.8 | 7.5 | -0.7
COc1cc(C)cc(C(=O)C=Cc2ccccc2)c1O | -26.6 | -7.5 | 6.1 | -34.4 | -28.7 | 1.4
CN1C(=O)c2cc(NC(=O)c3cccs3)ccc2OC[C@@H]2O[C@@H](CC(=O)N3CCOCC3)CC[C@@H]21 | -6.4 | nt | nt | nt | nt | nt
CC1CCc2nc(N)c(C#N)c(-c3cccnc3)c2C1 (configuration not stated) | 26.8 | 69.0* | 83.0* | 12.8 | -5.3 | 0.5
C[C@H]1CN([C@@H](C)CO)C(=O)c2cc(-c3ccc(F)cc3)cnc2O[C@@H]1CN(C)C(=O)Nc1ccc(F)cc1 | 5.9 | nt | nt | nt | nt | nt
C=CCn1c(SCC(=O)Nc2ccccc2OC)nc2c([nH]c3ccccc32)c1=O | -9.5 | 55.4* | -1.6 | 15.3 | -57.0* | -0.6
CC1(C)CC(NC(=O)COc2ccccc2Cl)CC(C)(C)N1 | -2.5 | -24.7 | 78.4* | -45.7 | -1.9 | 1.2
Cc1sc(NC(=O)c2ccco2)c(C(c2cccnc2)N2CCCC2)c1C (configuration not stated) | 15.9 | 9.3 | 2.1 | -38.8 | 8.6 | -1.2
CC(C)OCCCNC1=C(Cl)C(=O)c2ccccc2C1=O | -37.1 | 6.8 | -11.6 | 63.9* | -23.7 | -0.3
COc1ccc(S(=O)(=O)Nc2cccc(S(=O)(=O)N3CCCCCC3)c2)cc1 | 31.7 | -0.3 | 5.4 | 4.9 | -6.1 | -0.3
COc1ccc(/C=C2\SC(=O)N(CCC(=O)N3CCCCC3CCO)C2=O)cc1 (configuration not stated) | -2.8 | -15.6 | 16.5 | -14.6 | 8.4 | 1.0
CCOc1ccc(CCN2C(=S)N([C@@H](Cc3ccc(O)cc3)CN3CCCC3CN3C(=S)NC[C@@H]3Cc3ccc(O)cc3)C[C@@H]2CC(C)C)cc1 (some centres not stated) | nt | 45.1 | 45.4 | -4.8 | -14.0 | -1.9
Cc1cccc(-c2ccc(C3[C@@H]4CN(C(=O)C5CCCCC5)C[C@H]3N4)cc2)c1 (some centres not stated) | -57.8 | nt | nt | nt | nt | nt
CNc1ccccc1C(C)(C)c1cc(-c2ccc(F)cc2)no1 | 10.6 | -6.3 | 54.4* | 25.7 | -5.4 | -0.5
O=C(Oc1c(Cl)cc(Cl)c2cccnc12)c1ccco1 | nt | -0.5 | 86.0* | -11.7 | 8.3 | 0.8
Cc1ccc(NC(=S)NNc2ncc(C(F)(F)F)cc2Cl)c(C)c1 | nt | 17.1 | 8.9 | 27.2 | -0.9 | -0.4
SMILES | LGR2 antag | CF NFkB inh | TWEAK-Fn14 inh | HIF-2a block | KKLEB tox | iPSC survival up
CN(C)C(=O)C[C@@H]1C[C@H]2c3cc(NC(=O)Nc4ccccc4)ccc3O[C@H]2[C@@H](CO)O1 | -8.6 | nt | nt | nt | nt | nt
COC(=O)C1CCN(C(=O)COC(=O)c2ccc(OC)c(S(=O)(=O)N3CCCc4ccccc43)c2)CC1 | 5.0 | -3.4 | 50.7* | 2.0 | 8.0 | 1.3
CCOc1ccc2nc(NC(=O)c3ccccn3)sc2c1 | 88.8* | -5.0 | -5.5 | -16.9 | -37.6 | -0.7
O=C(O)c1cccc(N/N=C/c2cccc3ccccc23)c1 | -19.3 | -1.1 | -34.2 | 38.2 | 8.9 | -0.5
CCC(=O)N1CCCCN2[C@H](CO)[C@@H](c3ccc(C#Cc4ccccc4F)cc3)[C@@H]2C1 | 29.9 | nt | nt | nt | nt | nt
C=CCOC(=O)C1=C(C)N=c2s/c(=C3\C(=O)N(CC(=O)O)c4ccccc43)c(=O)n2C1c1ccc(OC)cc1 (configuration not stated) | -6.3 | 23.7 | 58.5* | 12.7 | 0.2 | 2.7
C[C@H]1CN([C@@H](C)CO)C(=O)Cc2cc(NS(=O)(=O)c3cccs3)ccc2O[C@H]1CN(C)Cc1ccc(Cl)c(Cl)c1 | -1.7 | nt | nt | nt | nt | nt
O=C1C=CC(=O)c2c(O)c(N3CCN(CCOCCO)CC3)c(Br)c(O)c21 | 6.4 | 5.7 | -6.4 | 86.7* | 2.5 | 6.2
COc1ccc2c3c(n(C)c2c1)[C@@H](CO)N(CC1CC1)CC31CN(C(=O)c2ccc(F)cc2)C1 | -17.1 | nt | nt | nt | nt | nt
CS(=O)(=O)N(CC(=O)Nc1ccccc1C(=O)NCc1ccco1)c1ccc2c(c1)OCCO2 | nt | 6.8 | -0.4 | -10.1 | 1.7 | 1.2
S=C(Nc1ccc(N2CCOCC2)cc1)Nc1ccc2nc(-c3ccco3)c(-c3ccco3)nc2c1 | nt | -2.7 | 71.6* | -8.6 | 0.6 | 0.8
Cc1ccc(NC(=O)COc2ccccc2C(N)=O)cc1S(=O)(=O)N1CCCCCC1 | 19.8 | 20.1 | 58.1* | -12.0 | -14.3 | -0.1
COc1ccc(OC)c(NC(=O)Nc2c(O)ccc3ccccc23)c1 | nt | -9.1 | 23.5 | -18.9 | 3.7 | 0.5
O=C(/C=C/c1cccc(F)c1)N1CCc2ccccc21 | 53.9* | -2.7 | 15.0 | -219.7 | -17.7 | -3.3
COc1ccc(C(=O)/C=C/c2ccc(N(C)C)cc2)c(OC)c1 | -29.3 | -18.3 | -9.1 | -171.0 | -19.6 | -0.4
Cc1noc(C)c1NC(=O)Nc1ccc2c(c1)CC(=O)N([C@H](C)CO)C[C@@H](C)[C@@H](CN(C)S(=O)(=O)c1ccccc1)O2 | 8.6 | nt | nt | nt | nt | nt
COc1ccccc1-c1cc(C(F)(F)F)nc(S(=O)(=O)CCCC(=O)Nc2cc(C)on2)n1 | nt | 85.7* | 39.3 | 72.7* | -65.8* | -3.3
CC(C)(C)OC(=O)NCCCC[C@H](NC(=O)c1[nH]cnc1C(=O)Nc1ccc(CNC(=O)OC(C)(C)C)cc1)C(=O)OC(C)(C)C | 24.9 | nt | nt | nt | nt | nt
C[C@@H]1CCCCO[C@H](CN(C)S(=O)(=O)c2ccccc2)[C@H](C)CN([C@@H](C)CO)C(=O)c2cc(NS(=O)(=O)c3ccccc3)ccc2O1 | -2.1 | nt | nt | nt | nt | nt
